Source: PubChem BioAssay (Tox21)
“And” between values parts separate entries of the source, which are not always exact repeats. Equal entries are not always repeated. Results filed as inconclusive are left out. Entries that show only a call come without a potency. Where a structure was tested more than once in an assay, its records may differ in their call. The source made the active and inactive calls. The call rests on the fitted dose curve.
Potency means the concentration at half of the fitted maximal effect.

Assay: Nuclear factor erythroid 2-related factor 2/antioxidant responsive element (Nrf2/ARE) small molecule agonists: luciferase reporter gene qHTS assay in human keratinocytes (AID 1919969); further: nearly all actives have a fitted effect of over 35% in size
Conditions: KeratinoSens HaCaT ARE-luciferase, luminescence, 24 h; series mostly up to 92.4 µM
From the text: National Center for Advancing Translational Sciences [NCATS]
Division of Preclinical Innovation [DPI]
U.S. Environmental Protection Agency [EPA]
National Institutes of Environmental Health Sciences [NIEHS]
National Toxicology Program [NTP]
U.S. Food and Drug Administration [FDA]
Oxidative stress has been implicated in the pathogenesis of a variety of diseases ranging from cancer to neurodegeneration. The antioxidant response element (ARE) signaling pathway plays an important role in the amelioration of oxidative stress. The KeratinoSens (Givaudan, Switzerland) is an in vitro test method which quantifies luciferase induction as a measure of activation of Keap1-Nrf2-antioxidationt/electrophile response element (ARE) dependant pathway in HaCaT human keratinocytes stably transfected with a selectable plasmid. The KeratinoSens assay is a cell-based assay with a reporter cell line to detect potential skin sensitizers by their ability to induce the Nrf2/ARE-response. The activation of the report gene under culture conditions can be detected by ONE-Glo Luciferase Assay System (Promega, Madison, WI). This cell line has been used to screen the Tox21 10K compound library to identify agonists that induce oxidative stress. The cytotoxicity of the Tox21 compound library against the KS-ARE cell line was tested in parallel by measuring the cell viability using CellTiter- Fluor assay system (Promega, Madison, WI) in the same wells.
HaCaT derived cell line KeratinoSens were dispensed at 1,500 cells/5uL/well in 1536-well white wall/solid bottom plates using a Multidrop Combi (ThermoFisher Scientific, Waltham, MA) dispenser. After the assay plates were incubated at 37 C/5% CO2 for 5 h, 23 nL of compounds dissolved in DMSO, positive controls or DMSO only was transferred to the assay plate by a pintool workstation (Kalypsys, San Diego, CA). The plates were incubated at 37 C/5% CO2 for 23 h, followed by addition of 1uL/well of CellTiter-Fluor reagent into the assay plates using a Flying Reagent Dispenser (Aurora Discovery, San Diego, CA) for cell viability readout that measures cytotoxicity. After 1 h incubation at 37 C/5% CO2 the fluorescence intensity was measured using a ViewLux (PerkinElmer, Shelton, CT) plate reader. Then 4uL/well of One-Glo were added using a Flying Reagent Dispenser. After the plates were incubated at room temperature for 30 min, the luminescence intensity in the assay plates was measured using ViewLux plate reader.
With `C/C=C/c1ccc(O)c(OC)c1` the Potency was “inactive”.
With `CCOC(=O)NNc1nncc2ccccc12` the Potency was “inactive”.
For `Cc1cc(C)c(C)cc1C`, the Potency was “inactive”.
In the case of `CC(C)(C)[C@@H](O)[C@@H](Cc1ccc(Cl)cc1)n1cncn1`, the Potency is reported as “inactive”.
For `CC(C)(N)CO`, the Potency was “inactive”.
For `O=C(O)c1cccc([N+](=O)[O-])c1`, the Potency was “inactive”.
With `Cc1ccc(C)c(O)c1C` the Potency was “inactive”.
In the case of `Cc1ccc([N+](=O)[O-])cc1S(=O)(=O)O`, the Potency is reported as “inactive”.
For `Clc1ccc(Cl)c(Cl)c1Cl`, the Potency was “inactive”.
With `c1ccc(Nc2ccccc2)cc1` the Potency was 61.1 µM (active) and inactive.
In the case of `C[Si](O[Si](C)(C)C)O[Si](C)(C)C`, the Potency is reported as “inactive”.
With `NCCOCCO` the Potency was “inactive”.
For `O=[N+]([O-])c1cc(C(F)(F)F)ccc1Cl`, the Potency was “inactive”.
With `CCCCCC1C(=O)CCC1CC(=O)OC` (stereo not given) the Potency was “inactive”.
With `Cc1ccc(S(=O)(=O)NCl)cc1` the Potency was “inactive”.
In the case of `Oc1ccc(Cc2ccccc2O)cc1`, the Potency is reported as “inactive”.
In the case of `O=C(O)c1ccccc1`, the Potency is reported as “inactive”.
With `O=[N+]([O-])c1ccccc1C(F)(F)F` the Potency was “inactive”.
With `COc1cc([C@@H]2c3cc4c(cc3[C@H](O)[C@H]3COC(=O)[C@H]23)OCO4)cc(OC)c1OC` the Potency was 54.4 nM (active) and 53.1 nM (active).
In the case of `Cc1ncc[nH]1`, the Potency is reported as “inactive”.
With `CCCCC(CC)COC(=O)c1ccc(N(C)C)cc1` (stereo not given) the Potency was 30.8 µM (active) and 54.5 µM (active) and inactive.
For `Nc1ccccc1[N+](=O)[O-]`, the Potency was “inactive”.
With `NC=O` the Potency was “inactive”.
With `OCCOCCN1CCN(C(c2ccccc2)c2ccc(Cl)cc2)CC1` (stereo not given) the Potency was “inactive”.
For `Nc1ccc(C(=O)O)cc1`, the Potency was “inactive”.
For `Cc1ccc2c(c1)C(=O)OC2=O`, the Potency was “inactive”.
For `COC(=O)CCCCC(=O)OC`, the Potency was “inactive”.
For `CCCCCCCCCC(=O)O`, the Potency was “inactive”.
With `CC(C)(CO)COC(=O)C(C)(C)CO` the Potency was “inactive”.
With `COc1ccc(O)cc1` the Potency was “inactive”.
With `C[C@]12C[C@H](O)[C@H]3[C@@H](CCC4=CC(=O)CC[C@@]43C)[C@@H]1CC[C@@H]2C(=O)CO` the Potency was “inactive”.
For `CCOCC(=O)O`, the Potency was “inactive”.
With `C=CC[N+](C)(C)CC=C` the Potency was “inactive”.
With `CCC(C)OC(=O)c1ccc(O)cc1` (stereo not given) the Potency was “inactive”.
For `CCC(O)OC(O)CC` (stereo not given), the Potency was “inactive”.
In the case of `CCOC(=O)/C=C\C(=O)OCC`, the Potency is reported as “inactive”.
In the case of `O=C1O[C@H]([C@H](O)CO)C(O)=C1O`, the Potency is reported as “inactive”.
In the case of `CS(=O)(=O)OCCCCOS(C)(=O)=O`, the Potency is reported as “inactive”.
In the case of `CCCCOC(=O)c1ccc(N)cc1`, the Potency is reported as “inactive”.
For `Nc1ccc2c(c1)C(=O)c1ccccc1C2=O`, the Potency was 756 nM (active) and 243 nM (active).
